The panel holds about 79,000 compounds, 15% with a hit somewhere; the sample as a whole holds those more often. The source made the active and inactive calls. No stated cut-off is given here; in the data, active means growth inhibition above about 70%; inactive means the rest.
Key:
[1] = NCI Yeast Anticancer Drug Screen. Data for the mlh1 strain (AID 171);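 further: 0% = growth of vehicle-treated control cultures of the same strain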; conditions: S. cerevisiae mlh1 strain growth inhibition, active compounds read high
Method in brief: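 Yeast screen: mutant strain plus compound, growth scored against vehicle control wells.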

[2] = NCI Yeast Anticancer Drug Screen. Data for the sgs1 strain (AID 173);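 further: 0% = growth of vehicle-only control cultures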; conditions: S. cerevisiae sgs1 mutant, active compounds read high
Method in brief: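 Inhibition of yeast growth served as the measure. The mutant strain was treated with each compound, and growth was normalised to cultures receiving vehicle alone.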

[3] = NCI Yeast Anticancer Drug Screen. Data for the mlh1 rad18 strain (AID 175); conditions: S. cerevisiae mlh1 rad18 strain growth inhibition, active compounds read high
Method in brief: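 Compound-treated yeast growth, normalised to vehicle controls. Strain bears defined DNA repair mutations.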

[4] = NCI Yeast Anticancer Drug Screen. Data for the rad18 strain (AID 177); conditions: S. cerevisiae rad18 mutant growth inhibition, active compounds read high
Method in brief: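 Inhibition values reflect reduced yeast growth compared with vehicle-treated controls, using a strain engineered with a DNA damage repair defect.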

[5] = NCI Yeast Anticancer Drug Screen. Data for the rad52 strain (AID 147);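 further: 0% = growth of vehicle-treated control cultures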; conditions: S. cerevisiae rad52 mutant growth inhibition, active compounds read high
Method in brief: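 Genetically altered yeast (DNA damage repair defect) treated with compound; inhibition calculated relative to vehicle.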

[6] = NCI Yeast Anticancer Drug Screen. Data for the wt1 strain (AID 149);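 further: 0% = growth of vehicle-treated wt1 cultures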; conditions: S. cerevisiae wt1 strain (SPY 50644) growth inhibition, active compounds read high
Method in brief: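 Yeast wt1 strain exposed to compounds; growth inhibition measured relative to vehicle-treated controls.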

[7] = NCI Yeast Anticancer Drug Screen. Data for the rad50EPP+ strain (AID 151);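 further: 0% = growth of vehicle-treated control cultures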; conditions: S. cerevisiae rad50 mutant strain, active compounds read high
Method in brief: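 Strain rad50EPP+; compound exposure; % growth inhibition vs vehicle.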

[8] = NCI Yeast Anticancer Drug Screen. Data for the mgt1 strain (AID 153); conditions: S. cerevisiae mgt1 mutant growth inhibition, active compounds read high
Method in brief: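 Read-out: yeast growth inhibition vs vehicle control. Strain mgt1, drawn from a panel altered in DNA damage repair or cell cycle control.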

[9] = NCI Yeast Anticancer Drug Screen. Data for the rad50 strain (AID 155);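 further: 0% = growth of vehicle-only cultures of the same strain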; conditions: S. cerevisiae rad50 strain growth inhibition, active compounds read high
Method in brief: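 Yeast carrying a defined DNA repair defect were exposed to test compounds, and growth was compared with vehicle-treated controls to give percent inhibition.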

[10] = NCI Yeast Anticancer Drug Screen. Data for the mec2-1 strain (AID 157); conditions: S. cerevisiae mec2-1 strain, active compounds read high
Method in brief: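 Cells of the genetically defined mec2-1 yeast strain are incubated with test compound. Inhibition of growth is calculated against vehicle-treated controls.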

[11] = NCI Yeast Anticancer Drug Screen. Data for the rad14 strain (AID 159);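 further: 0% = growth of vehicle-treated control cultures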; conditions: S. cerevisiae rad14 strain growth inhibition, active compounds read high
Method in brief: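 Yeast cells carrying a defined DNA-repair defect were exposed to compounds, and growth inhibition was calculated relative to vehicle-treated control cultures.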

[12] = NCI Yeast Anticancer Drug Screen. Data for the sgs1 mgt1 strain (AID 161);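 further: 0% = growth of cultures given vehicle only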; conditions: S. cerevisiae sgs1 mgt1 strain, active compounds read high
Method in brief: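 Read-out: growth inhibition vs vehicle controls. Cells: mutant yeast strain deficient in DNA damage repair.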

[13] = NCI Yeast Anticancer Drug Screen. Data for the cln2 rad14 strain (AID 165);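 further: 0% = growth equal to vehicle treated cultures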; conditions: S. cerevisiae cln2 rad14 strain, active compounds read high
Method in brief: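 The screen exposed genetically defined yeast (cln2 rad14) to test compounds and scored growth inhibition relative to vehicle-treated controls.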

[14] = NCI Yeast Anticancer Drug Screen. Data for the bub3 strain (AID 167); conditions: S. cerevisiae bub3 mutant strain, active compounds read high
Method in brief: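 Compounds were applied to a genetically altered yeast strain carrying a cell-cycle control defect. Growth inhibition was scored against vehicle-treated controls.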

[15] = NCI Yeast Anticancer Drug Screen. Data for the wt2 strain (AID 169);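 further: 0% = growth of vehicle-treated yeast cultures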; conditions: S. cerevisiae wt2 strain growth inhibition, active compounds read high
Method in brief: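 Steps: yeast strain treated with compound; growth recorded; inhibition calculated relative to cultures given vehicle alone.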

[16] = NCI Yeast Anticancer Drug Screen. Data for the CLN2oe strain (AID 163);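 further: 0% = growth of vehicle-only control cultures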; conditions: S. cerevisiae CLN2oe strain, active compounds read high
Method in brief: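 Strain altered in cell-cycle control, incubated with compound; growth compared to solvent-treated controls.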

[17] = at 5.0 µM (retest, dose inferred, filed as 0.5)
[18] = at 50.0 µM (retest, dose inferred, filed as 5.0)

Measured: growth inhibition

Cc1nn(-c2cc(Cl)ccc2[N+](=O)[O-])c(C)c1Cl
inactive: [1]; at 1.2 µM 0% | [1]; at 3.7 µM 2% | [1]; at 11.0 µM 3% | [1]; at 33.0 µM 1% | [1]; at 100.0 µM 3% | [2]; at 1.2 µM -1% | [2]; at 3.7 µM -2% | [2]; at 11.0 µM -1% | [2]; at 33.0 µM -1% | [2]; at 100.0 µM 2% | [3]; [17] -3% | [3]; [18] -9% | [3]; at 50.0 µM 15.2% | [4]; at 1.2 µM 2% | [4]; at 3.7 µM 2% | [4]; at 11.0 µM 2% | [4]; at 33.0 µM -14% | [4]; at 100.0 µM 1%

CC(C)C1=CC2=C[C@H](O)[C@H]3C(C)(C)CCC[C@]3(C)C2=C(O)C1=O
active: [5]; at 11.0 µM 99% | [5]; at 33.0 µM 99% | [5]; at 100.0 µM 94% | [6]; at 11.0 µM 99% | [6]; at 33.0 µM 99% | [6]; at 100.0 µM 94% | [7]; at 33.0 µM 97% | [7]; at 100.0 µM 94% | [8]; at 11.0 µM 99% | [8]; at 33.0 µM 99% | [8]; at 100.0 µM 95% | [9]; at 11.0 µM 98% | [9]; at 33.0 µM 98% | [9]; [18] 98% | [9]; at 50.0 µM 92.8% | [9]; at 100.0 µM 93% | [10]; at 11.0 µM 95% | [10]; at 33.0 µM 99% | [10]; [18] 99% | [10]; at 50.0 µM 93.5% | [10]; at 100.0 µM 96% | [11]; at 11.0 µM 100% | [11]; at 33.0 µM 99% | [11]; at 100.0 µM 95% | [12]; [18] 98% | [12]; at 50.0 µM 93.3% | [13]; [18] 98% | [13]; at 50.0 µM 91.5% | [14]; at 11.0 µM 79% | [14]; at 33.0 µM 99% | [14]; [18] 98% | [14]; at 50.0 µM 92.3% | [14]; at 100.0 µM 96% | [15]; at 11.0 µM 99% | [15]; at 33.0 µM 98% | [15]; at 100.0 µM 96% | [2]; at 11.0 µM 99% | [2]; at 33.0 µM 98% | [2]; at 100.0 µM 95% | [3]; [18] 98% | [3]; at 50.0 µM 92.3%
inactive: [5]; at 1.2 µM 7% | [5]; at 3.7 µM 38% | [6]; at 1.2 µM -3% | [6]; at 3.7 µM 13% | [7]; at 1.2 µM 0% | [7]; at 3.7 µM 19% | [7]; at 11.0 µM 69% | [8]; at 1.2 µM -3% | [8]; at 3.7 µM -7% | [9]; at 1.2 µM -6% | [9]; at 3.7 µM 13% | [9]; [17] 29% | [10]; at 1.2 µM -3% | [10]; at 3.7 µM -1% | [10]; [17] 54% | [11]; at 1.2 µM 6% | [11]; at 3.7 µM 23% | [12]; [17] 68% | [13]; [17] 8% | [14]; at 1.2 µM 2% | [14]; at 3.7 µM 9% | [14]; [17] 41% | [15]; at 1.2 µM 15% | [15]; at 3.7 µM 57% | [2]; at 1.2 µM 8% | [2]; at 3.7 µM 15% | [3]; [17] 62%

NC1=NS(=O)(=O)N=C(N)C1=Cc1ccc([N+](=O)[O-])o1
inactive: [5]; at 1.2 µM -23% | [5]; at 3.7 µM -14% | [5]; at 11.0 µM 20% | [6]; at 1.2 µM -20% | [6]; at 3.7 µM -11% | [6]; at 11.0 µM -6% | [6]; at 33.0 µM -18% | [7]; at 1.2 µM 0% | [7]; at 3.7 µM 18% | [7]; at 11.0 µM 64% | [8]; at 1.2 µM 7% | [8]; at 3.7 µM 16% | [8]; at 11.0 µM 12% | [8]; at 33.0 µM 33% | [9]; at 1.2 µM 6% | [9]; at 3.7 µM 21% | [9]; [17] 3% | [9]; at 11.0 µM 42% | [10]; at 1.2 µM -20% | [10]; at 3.7 µM -25% | [10]; [17] -20% | [10]; at 11.0 µM -15% | [10]; at 33.0 µM 10% | [10]; [18] 14% | [12]; [17] -6% | [12]; [18] 43% | [16]; at 1.2 µM 9% | [16]; at 3.7 µM 0% | [16]; at 11.0 µM -11% | [16]; at 33.0 µM 13% | [13]; [17] -16% | [13]; [18] 25% | [14]; at 1.2 µM 8% | [14]; at 3.7 µM -11% | [14]; [17] 5% | [14]; at 11.0 µM -22% | [14]; at 33.0 µM -27% | [14]; [18] 47% | [14]; at 50.0 µM 68.5% | [15]; at 1.2 µM -41% | [15]; at 3.7 µM -34% | [15]; at 11.0 µM -22% | [15]; at 33.0 µM -6% | [1]; at 1.2 µM -7% | [1]; at 3.7 µM -6% | [1]; at 11.0 µM 2% | [1]; at 33.0 µM 33% | [2]; at 1.2 µM -15% | [2]; at 3.7 µM -10% | [2]; at 11.0 µM 18% | [2]; at 33.0 µM 45% | [3]; [17] 3%
active: [5]; at 33.0 µM 82% | [5]; at 100.0 µM 97% | [6]; at 100.0 µM 98% | [7]; at 33.0 µM 88% | [7]; at 100.0 µM 97% | [8]; at 100.0 µM 99% | [9]; at 33.0 µM 78% | [9]; [18] 77% | [9]; at 50.0 µM 88% | [9]; at 100.0 µM 97% | [10]; at 50.0 µM 93.8% | [10]; at 100.0 µM 98% | [12]; at 50.0 µM 92.7% | [16]; at 100.0 µM 99% | [13]; at 50.0 µM 74.7% | [14]; at 100.0 µM 98% | [15]; at 100.0 µM 98% | [1]; at 100.0 µM 98% | [2]; at 100.0 µM 98% | [3]; [18] 84% | [3]; at 50.0 µM 88.8%
